The other results are listed elsewhere or left out. Unmarked numbers belong to inactive results. The rule behind the calls is not given here.

Broadly, the inhibition is the drop in the measured response relative to a control, in per cent.

The assay deals with Botulinum neurotoxin type F light chain protease (Clostridium botulinum). The assay can be described thus: inhibition of botulinum toxin F LC protease – biochemical, flow cytometry, cherry pick 1, confirmation (AID 602140). The note with it: multiplex microsphere protease cleavage assay, at 10 µM, stronger effect = higher value. In general terms: Flow cytometry measures light scatter and fluorescence of single cells or particles in a stream.
For `COCCn1nnnc1C(c1cc2ccc(OC)cc2[nH]c1=O)N1CCc2ccccc2C1` (configuration not stated), the inhibition was -9.6%.
On to `CC(=O)Nc1ccc(Oc2ccc3c(c2)C(=O)NC3=O)cc1`, for which the inhibition is -3.5%.
Under `CC1CCN(C(=O)c2ccc(S(=O)(=O)Cc3cc(F)ccc3F)c([N+](=O)[O-])c2)CC1` stands 1.2%; under `COc1ccccc1CNC(=O)C1Cc2ccccc2C(=O)O1` (configuration not stated), -1.3%.
Under `CCN1CCN(C(C(=O)NC2CCCC2)c2cc3c(cc2[N+](=O)[O-])OCO3)CC1` (configuration not stated) stands -4.2%.
Regarding `COc1ccc(Br)cc1CNCCc1cccc(Cl)c1`, the inhibition was -10%.
On to `COC(=O)CN(c1nc(C)c(Cl)c(OC)n1)S(=O)(=O)c1ccc(C)cc1`, for which the inhibition was -0.3%.
Consider `O=C(O)c1cc(S(=O)(=O)NC2CCCc3ccccc32)ccc1O` (configuration not stated), for which the inhibition was -1.4%.
Under `O=C(CN1CCCCCC1)Nc1c(Cl)cc(Cl)cc1Cl` stands -7.6%; under `Cc1ccc(-c2nc(-c3cccnc3)sc2CC(=O)Nc2ccc(C)c(Cl)c2)cc1`, -18.6%; under `CCOCCn1c(-c2ccccc2)nc2ccccc21`, -2.2%.
As for `Brc1ccc2ncnc(NCc3cccnc3)c2c1`, the inhibition is -1.4%.
Under `CCOc1nnc(C)c2c(C)n(-c3cccc(Cl)c3)nc12` stands 18.1%; under `COc1cc2cc(CN(CCN3CCCC3)C(=O)Nc3ccccc3Cl)c(=O)[nH]c2cc1OC`, 0.8%; under `COc1ccccc1-n1c(-c2cc(-c3ccco3)[nH]n2)n[nH]c1=S`, 4%.
The value for `Clc1ccc(-c2ncc3ccccn23)c(Cl)c1` was -4.7%.
Consider `Cc1cccc2cc3c(N)c(C(=O)N4CCCc5ccccc54)sc3nc12`, for which the inhibition was 0.3%.
On to `COc1ccccc1C1CCN(C(=S)Nc2ccc(Br)cc2)CC1`, for which the inhibition is 4.3%.
Under `Cc1c(NC(=O)c2cccnc2)c(=O)n(-c2ccccc2)n1C` stands 2.7%.
Under `Cc1ccc2[nH]cc(CCNC(=O)C3CCCCC3)c2c1` stands 0.6%.
The value for `COc1cc(C(=O)NCc2ccc3c(c2)cc(C)n3C)cc(OC)c1OC` was -4.7%.
In the case of `Nc1ccccc1Sc1cc(Cl)nnc1Cl`, the inhibition is -1.4%.
